Source: PubChem
Pf growth 48h: Primary qHTS for delayed death inhibitors of the malarial parasite plastid, 48 hour incubation; Potency, µM (highest dose often 28.7 µM), without a hit: top-dose activity change, negative = inhibition, actives largely listed as inhibitors; P. falciparum luciferase growth in erythrocytes, 48 h; 310,000 compounds, 5.9% hits; note: potency is the fitted concentration of half-maximal effect; % is set by controls: 0 for no effect and ±100 for the full control effect
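Luciferase-expressing parasites in RBCs, 2% Hct / 0.1% parasitemia final; RPMI 1640 + 0.5% Albumax; 37 C, 5% CO2, one generation; luminescence read-out, lower signal = inhibition.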
Cycloheximide cs: Cycloheximide Counterscreen for Small Molecule Inhibitors of Shiga Toxin | AID 2314, 2010 | cell reporter, cycloheximide protein synthesis inhibition counterscreen | 300,000 compounds, 12% hits | max response, %; in the data active = max response mostly above about 13%, no sharp cut-off; inactive = mostly below about 14%; note: read at 38.3 µM for the half of the compounds with a filed dose; 0% is about no effect
Pf growth 96h: Primary qHTS for delayed death inhibitors of the malarial parasite plastid, 96 hour incubation. P. falciparum luciferase reporter growth, 96 h. 320,000 compounds, 6.9% hits. Potency, µM (doses to about 28.7 µM), without a hit: top-dose activity change, negative = inhibition, usual class: inhibitors. AID 504834, 2011; note: potency is the fitted concentration of half-maximal effect; % is set by controls: 0 for no effect and ±100 for the full control effect
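Compounds incubated with erythrocytes infected by luciferase-expressing P. falciparum (2% hematocrit, 0.05% parasitemia final) for 96 hours, 37 C in 5% CO2. Growth inhibition scored as decreased luciferase luminescence.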
Shiga toxin inh: A qHTS for Small Molecule Inhibitors of Shiga Toxin; Vero cells, Shiga toxin protein synthesis inhibition reporter; inhibition, % at 38.7 µM; 290,000 compounds, 9.2% hits; AID 2315, 2010; in the data active = inhibition mostly above about 28%, no sharp cut-off; inactive = mostly below about 43%; note: 0% is about no effect
HCV inh: qHTS Assay for Inhibitors of Hepatitis C Virus (HCV). Huh7.5.1 HCVcc-Cre infection, luciferase reporter, 44 h. Potency, µM (highest dose often 41.8 µM), inactives show at the top dose activity change, negative = inhibition, actives largely listed as inhibitors. 340,000 compounds, 3.4% hits. AID 651820, 2012; note: potency is the fitted concentration of half-maximal effect; % is set by controls: 0 for no effect and ±100 for the full control effect
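Cells seeded at 1,000/well and cultured 4 h, then compounds added followed by HCVcc-Cre virus (~0.5 moi). After 44 h further culture, luciferase substrate was added, plates held 15 min at room temperature, and luminescence read for 15 sec.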
AMA1 RON2 block: qHTS for Inhibitors of AMA1-RON; Towards Development of Antimalarial Drug Lead: Primary Screen; AlphaScreen AMA1-biotinylated RON2 peptide binding; Plasmodium falciparum AMA1 (3D7) - RON2 peptide interaction; Potency, µM (top dose mostly 58.2 µM), for inactives: at the highest dose activity change, negative = inhibition, most hits filed as inhibitors; 360,000 compounds, 0.2% hits;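 note: potency is the fitted concentration of half-maximal effect; 0% = vehicle wells and -100% = peptide control; nearly all actives have a fitted effect of over 45% in size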
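AMA1 (3D7) with his tag at 25 nM final met compounds first, then biotinylated RON2 peptide at 25 nM; detection used donor plus acceptor beads, 10 µg/mL apiece, read by AlphaScreen after 30 min at room temperature.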
The depositor's hits bear a star; ! = repeats disagree; [ ] = dose if it differs, or a comment. Sampled rows, rich in hits. Any-hit rate of the full collection: about 21%. Unless noted, calls come from the whole dose curve; as a rule, active = well fitted curve in the direction sought with a large enough effect; inconclusive = small, poorly fitted or top-dose-only effect, or another doubt; inactive = no such curve, though single readings can be large; an effect the other way counts as inactive or inconclusive.

Results for COCc1ccc(C(=O)N2CCCC(Nc3ccc(C(C)C)cc3)C2)o1 (stereo not drawn) ?
Pf growth 48h: inconclusive; Cycloheximide cs: -1.7; Pf growth 96h: 9.9%; Shiga toxin inh: 1.6; HCV inh: inconclusive; AMA1 RON2 block: -5.6%

How did S=C(NCc1ccccc1)N1CCN(C(=S)NCc2ccccc2)CC1 do in these assays?
Pf growth 48h: 44.6%; Pf growth 96h: 61.2%; HCV inh: -10.1%; AMA1 RON2 block: -7.0%

How did CCCn1c(=N)c(C(=O)NCC2CCCO2)cc2c(=O)n3cccc(C)c3nc21 (stereo not drawn) do in these assays?
Pf growth 48h: 8.9%; Cycloheximide cs: -3.8; Pf growth 96h: 11.1%; Shiga toxin inh: 16.7; HCV inh: 11.0%; AMA1 RON2 block: -9.5%

How did Cc1cc(Cl)ccc1OCc1cn2cccnc2n1 do in these assays?
Pf growth 48h: 81.8%; Cycloheximide cs: 50.6*; Pf growth 96h: 105.0%; Shiga toxin inh: 84.1*; HCV inh: -2.6%; AMA1 RON2 block: 0.2%

What do the screens show for `COc1ccc(C2c3[nH]c4ccccc4c3C[C@H]3C(=O)N(c4ccccc4C(=O)NCCN4CCOCC4)C(=O)N23)cc1` (stereo partly drawn)?
Pf growth 48h: 13.1µM*; Cycloheximide cs: 1.5; Pf growth 96h: inconclusive; Shiga toxin inh: -0.3; HCV inh: -14.9%; AMA1 RON2 block: -9.7%

What do the screens show for `COc1ccc(-c2noc(-c3cc(C)cc(C)c3)n2)cc1OC`?
Cycloheximide cs: -7.2; Pf growth 96h: inconclusive; Shiga toxin inh: -14.7; HCV inh: -3.0%; AMA1 RON2 block: -1.7%

Results for Cc1ccc(C(=O)N2CCCCC2)cc1S(=O)(=O)N1CCOCC1 ?
Pf growth 48h: -20.6%; Cycloheximide cs: -2.3; Pf growth 96h: 100.5%; Shiga toxin inh: -5.1; AMA1 RON2 block: 9.9%

Results for NS(=O)(=O)c1cccc(NC(=O)Nc2ccc(Cl)cc2)c1 ?
Pf growth 48h: -13.2%; Cycloheximide cs: 35.9*; Pf growth 96h: 15.6%; Shiga toxin inh: 87.0*; HCV inh: -2.8%; AMA1 RON2 block: 8.6%

Results for Nc1ccc(NC(=O)CCN2CCOCC2)cc1 ?
Pf growth 48h: inconclusive; Cycloheximide cs: 0.4; Pf growth 96h: inconclusive; Shiga toxin inh: 8.7; HCV inh: 26.7%; AMA1 RON2 block: 2.6%

How did CCC(=O)Nc1ccc(C(=O)OCC(=O)c2cccs2)cc1 do in these assays?
Pf growth 48h: 63.7%; Cycloheximide cs: 31.1*; Pf growth 96h: 38.4%; Shiga toxin inh: 55.5*; HCV inh: 3.4%; AMA1 RON2 block: 19.4%

Results for CCOC(=O)C1(Cc2ccccc2C)CCCN(C(=O)c2ccnn2C)C1 (stereo not drawn) ?
Pf growth 48h: -30.6%; Cycloheximide cs: 8.7; Pf growth 96h: inconclusive; Shiga toxin inh: 9.1; HCV inh: 7.9%; AMA1 RON2 block: -2.2%

What do the screens show for `Cc1ccc(-c2noc(C3CCCN(C(=O)C4CCCCC4)C3)n2)o1` (stereo not drawn)?
Cycloheximide cs: 23.6*; Pf growth 96h: 1.04µM*; Shiga toxin inh: 65.9; HCV inh: -10.6%; AMA1 RON2 block: -6.3%

How did C=CCOc1nc2sc(C)c(C)c2c(=O)n1-c1ccccc1 do in these assays?
Pf growth 48h: -1.6%; Cycloheximide cs: -3.4; Pf growth 96h: 8.28µM*; Shiga toxin inh: -1.2; HCV inh: 9.2%; AMA1 RON2 block: 10.0%

What do the screens show for `Cc1cccc(OCCSc2nnc(-c3ccoc3C)n2C)c1`?
Pf growth 48h: -2.5%; Cycloheximide cs: 5.1; Pf growth 96h: 11.7µM*; Shiga toxin inh: 35.0; HCV inh: -12.8%; AMA1 RON2 block: -3.8%

How did Cc1ccc(S(=O)(=O)NCc2cn3ccccc3n2)c(C)c1 do in these assays?
Pf growth 48h: 4.9%; Cycloheximide cs: 2.3; Pf growth 96h: 0.1%; Shiga toxin inh: -8.4; HCV inh: 2.6%; AMA1 RON2 block: 0.4%

What do the screens show for `CCN(CC)CCn1c2c(c(SCC(=O)NCc3ccccc3)nc1=O)CCC2`?
Pf growth 48h: -0.9%; Pf growth 96h: 1.7%; HCV inh: 6.0%; AMA1 RON2 block: -9.5%

Results for O=C(NNc1ccccc1)/C(=C\c1cccnc1)NC(=O)c1ccccc1 ?
Pf growth 48h: 1.4%; Cycloheximide cs: -2.1; Pf growth 96h: 33.0%; Shiga toxin inh: -2.6; HCV inh: 20.9%; AMA1 RON2 block: -7.2%

Results for CCOc1ccc2c(c1)c(=O)c(S(=O)(=O)c1ccc(CC)cc1)cn2C ?
Pf growth 48h: -15.3%; Cycloheximide cs: -5.8; Pf growth 96h: inconclusive; Shiga toxin inh: 15.1; HCV inh: -23.2%; AMA1 RON2 block: 5.5%

How did Cc1ccc(OCC(=O)N2CCCCCC2)c(C)c1 do in these assays?
Pf growth 48h: 24.4%; Cycloheximide cs: 10.4*; Shiga toxin inh: 36.8; HCV inh: 7.4%; AMA1 RON2 block: 4.7%

How did NC(=O)c1nn(CC(=O)Nc2cccc(S(=O)(=O)N3CCCC3)c2)c(=O)c2ccccc12 do in these assays?
Pf growth 48h: inconclusive; Pf growth 96h: inconclusive; HCV inh: 11.2µM*; AMA1 RON2 block: 9.3%

Results for COc1ccc(C=O)c(-c2c(-c3ccccc3OC)sc3ccccc23)c1 ?
AMA1 RON2 block: -15.7%

Results for N#Cc1cnc2nc1NCCCCCCC2 ?
AMA1 RON2 block: -10.4%

What do the screens show for `C/C(=N/Nc1cc(-c2ccccc2)nc(-c2ccccc2)n1)c1ccc(O)cc1`?
Pf growth 48h: inconclusive; Cycloheximide cs: 23.3*; Pf growth 96h: inconclusive; Shiga toxin inh: 30.8; HCV inh: inconclusive; AMA1 RON2 block: -3.3%

How did O=C(Nc1cccc(Cl)c1)c1csc(-c2ccccc2)n1 do in these assays?
Pf growth 48h: 19.3%; Cycloheximide cs: 43.0*; Pf growth 96h: 60.8%; Shiga toxin inh: 97.8; HCV inh: -0.9%; AMA1 RON2 block: 10.1%

How did CC(C)CCC(O)(c1ccccc1)C(CN1CCOCC1)c1ccccc1 (stereo not drawn) do in these assays?
Pf growth 48h: 2.94µM*; Cycloheximide cs: -1.5; Pf growth 96h: 7.1%; Shiga toxin inh: -7.7; HCV inh: inconclusive; AMA1 RON2 block: -1.3%

Results for Cc1c(C(=O)N2CCOCC2)oc2ccc(S(=O)(=O)N3CCCC3)cc12 ?
Pf growth 48h: -17.1%; Cycloheximide cs: 9.1; Pf growth 96h: inconclusive; Shiga toxin inh: 9.4; HCV inh: 7.3%; AMA1 RON2 block: 11.4%

Results for Cc1ccc(NC(=S)NCc2ccc3c(c2)cc(C)n3C)c(C)c1 ?
Pf growth 48h: inconclusive; Cycloheximide cs: 5.1; Pf growth 96h: inconclusive; Shiga toxin inh: 25.7; HCV inh: inconclusive; AMA1 RON2 block: 33.4%

Results for CC(C)(C)OC(=O)C(C)(C)Sc1nnc(N)s1 ?
Pf growth 48h: inconclusive; Cycloheximide cs: -2.2; Pf growth 96h: 28.8%; Shiga toxin inh: 2.1; HCV inh: 14.0%; AMA1 RON2 block: -6.6%

What do the screens show for `O=C(C[n+]1cc(-c2ccc(Cl)cc2)n2c1CCC2)Nc1nc(-c2ccccc2)cs1`?
Pf growth 48h: inconclusive; Cycloheximide cs: 1.4; Pf growth 96h: inconclusive; Shiga toxin inh: 50.4; HCV inh: inconclusive; AMA1 RON2 block: -5.6%

What do the screens show for `C=CCN(CC=C)C(=O)c1cccc(OC2CCN(S(=O)(=O)N(C)C)CC2)c1`?
Pf growth 48h: -8.9%; Cycloheximide cs: 2.2; Pf growth 96h: inconclusive; Shiga toxin inh: -19.5; HCV inh: -29.9%; AMA1 RON2 block: 2.8%
